Drawing on PubChem BioAssay, this text covers z-score and composite z-score for nine molecules.

A short description of assay [1]: compound effects on lung adenocarcinoma cell viability – A549, calcein-AM fluorescence, 48 h, basal, profiling panel (AID 1162). Further: test concentration not given here. The following applies: higher = more signal.
A short description of assay [2]: compound effects on differentiated 3T3-L1 adipocyte viability – cell-based, 3T3-L1 adipocytes, calcein-AM fluorescence, 48 h, basal, profiling panel (AID 1163). Further: test concentration not given here. The following applies: 3T3-L1 adipocytes viability, higher = more signal.
Assay [3] is described as follows: compound effects on hepatocellular carcinoma cell viability – HepG2, calcein-AM fluorescence, 48 h, basal, profiling panel (AID 1164). Further: test concentration not given here. The following applies: higher = more signal.
Assay [4] can be described thus: compound effects on multiple myeloma cell viability – MM1S, calcein-AM fluorescence, 48 h, basal, profiling panel (AID 1165). Further: test concentration not given here. As to conditions: higher = more signal.
The nature of assay [5]: calcein-AM signal in unstimulated myeloma cells – cell-based, calcein-AM fluorescence, 48 h, PK04 Diversity Set, profiling panel (AID 1166).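 Further: cells grown under basal conditions without added stimulus; test concentration not given here.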 As to conditions: RPMI8226 myeloma viability, higher = more signal.
A short description of assay [6]: JC-1 mitochondrial signal, unstimulated HepG2 cells – cell-based, JC-1 fluorescence, 24 h, 100 nL compound, profiling panel (AID 1167). Further: test concentration not given here. The following applies: HepG2 mitochondrial potential, higher = more signal.
Assay [7] in a line: JC-1 mitochondrial signal, unstimulated adipocytes – cell-based, JC-1 fluorescence, 3T3-L1 adipocytes, 24 h, 100 nL compound, profiling panel (AID 1168). Further: test concentration not given here. The following applies: JC-1 mitochondrial fluorescence, higher = more signal, called active from +8 up or from −8 down.
Assay [8] in a line: JC-1 mitochondrial signal, unstimulated myeloma cells – cell-based, JC-1 fluorescence, RPMI8226, 24 h, 100 nL compound, profiling panel (AID 1169). Further: test concentration not given here. As to conditions: JC-1 mitochondrial potential fluorescence, higher = more signal.
Assay [9] is described as follows: JC-1 mitochondrial signal, unstimulated MM1S myeloma – cell-based, JC-1 fluorescence, 24 h, 100 nL compound, profiling panel (AID 1170). Further: test concentration not given here. As to conditions: MM1S mitochondrial potential, higher = more signal.
Assay [10] can be described thus: resazurin metabolic signal in A549 cells – cell-based, resazurin fluorescence, 24 h, PK04 Diversity Set, profiling panel (AID 1171). Further: test concentration not given here. As to conditions: A549 viability, higher = more signal, called active from +8 up or from −8 down. In general terms: Alamar Blue is a resazurin reagent that responds to reducing activity.
Assay [11] in a line: resazurin metabolic signal in HepG2 cells – cell-based, resazurin fluorescence, 24 h, PK04 Diversity Set, profiling panel (AID 1172). Further: test concentration not given here. As to conditions: HepG2 viability, higher = more signal.
Assay [12] in a line: budding yeast growth changes without added modifier – OD600, strain BY4716, 24 h, basal condition, primary screen (AID 1173). The following applies: S. cerevisiae BY4716 growth, OD600, 24 h; higher = more signal, called active from +8 up or from −8 down.
Assay [13] can be described thus: viability profiling in MM1S myeloma cells – cell-based, resazurin fluorescence, basal, 24 h, PK04 Diversity Set, profiling panel (AID 1174). Further: test concentration not given here. As to conditions: higher = more signal, called active from +8 up or from −8 down.
The target in assay [14] is Dihydroorotate dehydrogenase (quinone), mitochondrial (Plasmodium falciparum (isolate 3D7)) (UniProt Q08210). In words: inhibition of P. falciparum DHODH – biochemical, C-terminal His tag, absorbance 600 nm, primary screen (AID 1175).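 Further: recombinant parasite enzyme with a five histidine tag at its C terminus; test concentration not given here.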 The following applies: PfDHODH enzyme, DCIP absorbance 600 nm; higher = more signal, called active from +8 up or from −8 down.
Sequence of Dihydroorotate dehydrogenase (quinone), mitochondrial (Plasmodium falciparum (isolate 3D7)) (Q08210 whole entry, looked up): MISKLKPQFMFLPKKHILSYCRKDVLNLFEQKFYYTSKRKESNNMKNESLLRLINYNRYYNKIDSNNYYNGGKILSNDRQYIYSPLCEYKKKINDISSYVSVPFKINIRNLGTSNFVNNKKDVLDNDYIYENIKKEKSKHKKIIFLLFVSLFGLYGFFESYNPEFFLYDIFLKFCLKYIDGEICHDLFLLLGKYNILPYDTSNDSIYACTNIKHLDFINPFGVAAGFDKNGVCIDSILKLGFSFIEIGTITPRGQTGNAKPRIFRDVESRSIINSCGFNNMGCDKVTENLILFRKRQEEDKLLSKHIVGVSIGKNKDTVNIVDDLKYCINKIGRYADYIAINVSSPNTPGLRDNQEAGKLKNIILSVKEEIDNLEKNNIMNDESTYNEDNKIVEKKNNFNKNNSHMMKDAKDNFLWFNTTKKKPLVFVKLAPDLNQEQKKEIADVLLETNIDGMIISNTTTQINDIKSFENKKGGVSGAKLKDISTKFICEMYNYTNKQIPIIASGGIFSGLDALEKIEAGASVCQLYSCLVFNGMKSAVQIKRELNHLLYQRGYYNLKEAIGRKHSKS
Assay [15] in a line: growth modulation of vineyard yeast isolate – strain RM11-1a, OD600, basal, 24 h, primary screen (AID 1177).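 Further: cultures grown under basal conditions with no added stressor; test concentration not given here.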 The following applies: S. cerevisiae RM11-1a growth, OD600, 24 h; higher = more signal, called active from +8 up or from −8 down.
The nature of assay [16]: growth of efflux-deficient E. coli DRC39 – strain DRC39, OD650, 24 h, E. coli filamentation inducers, primary screen (AID 1178).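 Further: growth measured as culture turbidity by optical density at 650 nm; test concentration not given here.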 As to conditions: E. coli DRC39 acrAB, higher = more signal, called active from +8 up or from −8 down.
Assay [17] can be described thus: growth of efflux-deficient E. coli DRC39 – strain DRC39, OD650, 48 h, E. coli filamentation inducers, primary screen (AID 1179).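 Further: screen aims at cell division blockers that make cells filament.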 The following applies: E. coli DRC39 delta-acrAB growth, higher = more signal, called active from +8 up or from −8 down.
The nature of assay [18]: viability profiling in RPMI8226 myeloma cells – cell-based, resazurin fluorescence, basal, 24 h, PK04 Diversity Set, profiling panel (AID 1180).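 Further: RPMI8826 multiple myeloma cell line at 5000 cells per well; test concentration not given here.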 The following applies: higher = more signal.
Assay [19] concerns the target E3 ubiquitin-protein ligase XIAP (Homo sapiens) (UniProt P98170). In words: small molecules binding XIAP protein – biophysical, small-molecule microarray, fluorescence 635 nm, primary screen (AID 1181).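 Further: score merges 667 nm emission and signal to noise over triplicate slides.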 As to conditions: higher = more signal.

Activity calls are given as the source filed them.

Sequence of E3 ubiquitin-protein ligase XIAP (Homo sapiens) (P98170 whole entry, looked up): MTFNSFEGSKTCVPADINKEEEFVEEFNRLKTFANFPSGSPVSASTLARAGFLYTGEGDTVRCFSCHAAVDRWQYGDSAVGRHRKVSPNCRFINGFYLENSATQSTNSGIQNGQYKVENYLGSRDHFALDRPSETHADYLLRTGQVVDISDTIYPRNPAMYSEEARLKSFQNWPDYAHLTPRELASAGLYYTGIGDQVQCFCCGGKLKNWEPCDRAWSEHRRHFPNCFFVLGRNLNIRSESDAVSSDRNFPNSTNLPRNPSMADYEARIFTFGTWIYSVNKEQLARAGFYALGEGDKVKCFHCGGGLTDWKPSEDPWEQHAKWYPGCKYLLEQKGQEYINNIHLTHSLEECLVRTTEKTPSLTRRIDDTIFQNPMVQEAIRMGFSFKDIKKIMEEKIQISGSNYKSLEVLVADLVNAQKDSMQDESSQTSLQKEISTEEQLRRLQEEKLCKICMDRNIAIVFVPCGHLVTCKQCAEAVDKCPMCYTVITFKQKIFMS

As to `CO[C@H]1COC(=O)CC=C[C@H](C)[C@@H](OC)COC(=O)[C@H](Cc2ccccc2)NC(=O)CC=C[C@@H]1C`, the z-score is 0.0767 in [1]; 1.57 in [2]; 0.219 in [3]; 0.196 in assay [4]; 0.988 in [5]; 0.566 in [6]. Besides, the z-score is 0.746 (inactive) in assay [7]; -0.0213 in [8]; 1.14 in assay [9]; 0.345 (inactive) in assay [10]; 1.26 in assay [11]; -0.562 (inactive) in assay [12]. Further, the z-score in assay [13] is 1 (inactive); in [15], 0.33 (inactive); in assay [16], 0.424 (inactive); in assay [17] it was -1.39 (inactive); in assay [18] it was 0.452. Moreover, the results for the composite z-score in [14] and in assay [19] were 1.09 (inactive) and -0.031, respectively.
For `CSCC[C@@H]1NC(=O)CC=C[C@@H](C)COC(=O)[C@H](CCSC)NC(=O)CC=C[C@@H](C)COC1=O`, the z-score is 0.364 in assay [1]; 1.7 in assay [2]; 0.0574 in assay [3]; 0.0493 in assay [4]; 0.0542 in assay [5]; 0.79 in assay [6]. Further, the z-score in assay [7] is 0.647 (inactive); in assay [8] it was 0.508; in [9], 0.388; in assay [10], 0.376 (inactive); in [11], 0.413; in [12], -1.37 (inactive). Also, the z-score was 0.94 (inactive) in assay [13]; -1.46 (inactive) in assay [15]; -0.251 (inactive) in assay [16]; -0.407 (inactive) in assay [17]; 0.613 in assay [18]. For the same molecule, the composite z-score is 0.576 (inactive) in [14] and -0.243 in assay [19].
Turning to `CO[C@@H]1COC(=O)[C@H](COCc2ccccc2)NC(=O)CC=C[C@@H](C)[C@H](OC)COC(=O)[C@H](COCc2ccccc2)NC(=O)CC=C[C@H]1C`, the z-score in assay [1] was 0.404; in assay [2], 0.67; in assay [3], -0.0841; in [4], 0.0234; in assay [5], 0.711; in assay [6], 0.849. The z-score was 1 (inactive) in assay [7]; 0.525 in [8]; 0.178 in assay [9]; 0.296 (inactive) in assay [10]; 0.784 in assay [11]; -0.173 (inactive) in assay [12]. The z-score in assay [13] is 1.28 (inactive); in [15], 0.371 (inactive); in [16], 2.23 (inactive); in assay [17], -0.0924 (inactive); in [18] it was 0.415. In addition, the composite z-score is 0.946 (inactive) in assay [14] and 0.378 in assay [19].
In the case of `COCCOC(=O)N1C(=O)[C@@]2(c3cc(C#CCNC(N)=O)ccc31)[C@H](c1ccc(OCCO)cc1)N1[C@H](c3ccccc3)[C@H](c3ccccc3)OC(=O)[C@H]1[C@@H]2C(=O)Nc1nc2ccccc2s1`, the z-score was 0.556 in assay [1]; 1.49 in assay [2]; -0.801 in assay [3]; -0.139 in assay [4]; -0.138 in [5]; -3.18 in [6]. Also, the z-score in assay [7] is 2.96 (inactive); in assay [8], -0.964; in assay [9] it was -1.56; in [10], 0.708 (inactive); in assay [11] it was -0.265; in assay [12], 0.846 (inactive). The z-score in [13] is 1.48 (inactive); in [15], 2.46 (inactive); in assay [16], 0.24 (inactive); in assay [17], 0.782 (inactive); in [18], 1.3. Also, the figures for the composite z-score in [14] and in assay [19] were 0.665 (inactive) and 0.0472, respectively.
On to `CCCNC(=O)[C@@H]1c2ccccc2C(=O)N(Cc2cc(F)cc(C(F)(F)F)c2)[C@H]1c1ccc(CO)cc1`, for which the z-score in assay [1] was 1.68; in assay [2] it was 1.18; in assay [3], -0.0223; in assay [4] it was 0.168; in [5] it was 0.563; in assay [6], 2.07. The z-score is -0.31 (inactive) in assay [7]; 0.693 in [8]; 0.607 in assay [9]; 1.54 (inactive) in [10]; 0.527 in assay [11]; -1.69 (inactive) in assay [12]. Besides, the z-score in assay [13] is 0.919 (inactive); in [15] it was -1.41 (inactive); in assay [16], 1.4 (inactive); in assay [17], 0.576 (inactive); in assay [18] it was 1.72. Moreover, the composite z-score is -0.0769 (inactive) in [14] and -0.129 in assay [19].
Take `C=C(CCCC)C(=O)CC[C@@H](OC(=O)c1cccnc1)c1cccc(OCCO)c1`: the z-score is 1.17 in assay [1]; 0.977 in assay [2]; -0.865 in assay [3]; -3.38 in [4]; -2.93 in assay [5]; 0.558 in [6]. Besides, the z-score was 0.645 (inactive) in [7]; -0.721 in assay [8]; -1.68 in assay [9]; 0.468 (inactive) in [10]; 0.147 in assay [11]; -1.41 (inactive) in [12]. Besides, the z-score in assay [13] is -4.18 (inactive); in assay [15], 0.0831 (inactive); in [16], 1.24 (inactive); in [17], 0.543 (inactive); in assay [18], -4.13. For the same molecule, the composite z-score is -1.57 (inactive) in assay [14] and -0.104 in [19].
Take `CC(C)(C)OC(=O)CC[C@@]1(C(=O)NCc2ccccc2)N=C(c2ccc(OCCCO)cc2)O[C@@H]1c1ccccc1`: the z-score was -0.595 in assay [1]; 1.16 in [2]; -0.907 in [3]; -2.37 in [4]; -3.23 in assay [5]; 1.9 in assay [6]. Besides, the z-score was 4.19 (inactive) in [7]; -0.791 in assay [8]; -0.552 in assay [9]; -2.88 (inactive) in [10]; -0.956 in assay [11]; -0.454 (inactive) in assay [12]. For the same molecule, the z-score in [13] was -1.49 (inactive); in assay [15], -0.801 (inactive); in assay [16] it was 2.23 (inactive); in [17], 1.5 (inactive); in assay [18], -1.76. The composite z-score in [14] was -0.362 (inactive); in [19], 0.174.
Consider `C=CC[C@]1(C(=O)OC)N=C(c2ccc(OCCCO)cc2)O[C@H]1c1ccccc1CN=[N+]=[N-]`, for which the z-score in assay [1] is -0.844; in assay [2], 1.51; in assay [3], -1.09; in assay [4] it was -2.04; in assay [5] it was -2.24; in [6], -0.000782. For the same molecule, the z-score is 0.21 (inactive) in [7]; -1.01 in assay [8]; 0.734 in assay [9]; -0.179 (inactive) in assay [10]; 0.84 in assay [11]; -4.46 (inactive) in assay [12]. Besides, the z-score was -0.609 (inactive) in assay [13]; 0.0359 (inactive) in assay [15]; 2.63 (inactive) in [16]; 0.604 (inactive) in assay [17]; 0.239 in assay [18]. Also, the results for the composite z-score in assay [14] and in assay [19] were 0.632 (inactive) and 0.232, respectively.
As to `Cc1ccc(N2C(=O)c3ccccc3[C@](C)(C(=O)O)[C@@H]2c2ccc(CO)cc2)nc1`, the z-score is 0.0643 in assay [1]; 0.937 in assay [2]; -0.0479 in assay [3]; -0.231 in [4]; 0.614 in assay [5]; 0.521 in assay [6]. Further, the z-score in [7] is 0.23 (inactive); in assay [8] it was -0.167; in assay [9], 0.25; in assay [10], 0.755 (inactive); in assay [11], 0.522; in assay [12], -0.0489 (inactive). Besides, the z-score was 1.28 (inactive) in assay [13]; 0.826 (inactive) in assay [15]; 0.826 (inactive) in [16]; 0.396 (inactive) in assay [17]; 1.27 in [18]. Moreover, the results for the composite z-score in assay [14] and in assay [19] were 0.217 (inactive) and -0.0641, respectively.
